According to PubChem BioAssay (NCATS):
Records with an inconclusive call do not appear. Calls of active or inactive are those of the source. Unless noted, calls come from the whole dose curve; as a rule, active = well fitted curve in the direction sought with a large enough effect; inconclusive = small, poorly fitted or top-dose-only effect, or another doubt; inactive = no such curve, though single readings can be large; an effect the other way counts as inactive or inconclusive.

Key:
[1] = Cell Viability - BJ (AID 421; calls by dose curve;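 note: potency is the fitted concentration of half-maximal effect; cells exposed to compound for 40 hours at 37 °C before readout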); settings: BJ fibroblast viability, qHTS
How it was run: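 Luminescent ATP signal (CellTiter-Glo, 20 min at room temperature) served as the read-out of viable BJ cells after 40 hours of compound treatment. Responses were scaled between DMSO and 100 uM tamoxifen, and AC50 values were obtained by Hill modeling.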

[2] = Cell Viability - Jurkat (AID 426;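 active = dose-dependent loss of cell ATP signal giving a full or clear fitted curve, ranked by lower potency value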;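 note: potency is the fitted concentration of half-maximal effect; cells exposed to compound for 40 hours at 37 °C before ATP read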); settings: qHTS
How it was run: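 Cytotoxicity taken as drop in cellular ATP (CellTiter-Glo luminescence, 20 min room temperature) after 40 hr, 37C treatment of 5000 Jurkat Clone E6-1 cells per well; concentration-response fitted with Hill equation for AC50.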

[3] = Cell Viability - HepG2 (AID 433; calls by dose curve;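 note: potency is the fitted concentration of half-maximal effect; potency for ATP loss meaning cytotoxicity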); settings: qHTS
How it was run: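 Read-out is luciferase-based quantitation of cellular ATP as a measure of viable HepG2 cells after 40 h treatment at 37 °C. Signal decrease is scaled between DMSO-only and 100 uM tamoxifen controls, with AC50 fitted by the Hill equation.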

[4] = Cell Viability - MRC5 (AID 434; calls by dose curve;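 note: potency is the fitted concentration of half-maximal effect; cells exposed to compound for 40 hours at 37 °C; potency reflects cytotoxicity seen as loss of intracellular ATP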); settings: MRC5 lung fibroblast viability, qHTS
How it was run: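 ATP luminescence read-out (CellTiter-Glo, 20 min RT) after 40 hr, 37 °C compound exposure of 1500 MRC5 cells/well. Data normalized to DMSO (basal) and 100 uM tamoxifen (100% inhibition); AC50 from standard Hill equation.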

[5] = Cell Viability - SK-N-SH (AID 435; calls by dose curve; note: potency is the fitted concentration of half-maximal effect); settings: SK-N-SH neuroblastoma cell viability qHTS
How it was run: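 Luminescent ATP signal served as the viability read-out after 40 hours of compound treatment of human neuroblastoma SK-N-SH cells. Concentration-response data, scaled between DMSO and 100 uM tamoxifen, gave AC50 values by standard Hill modeling.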

[6] = target: Mitogen-activated protein kinase 10 (Mus musculus) (UniProt Q61831); experiment: JNK3 AlphaScreen Assay (AID 530; active = well fitted curve in either direction with a large enough effect, not every such curve was filed as active;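 note: kinase came from lysate of stimulated human HepG2 cells; signal reports phosphorylation of biotinylated GST-cJun 1-79 at Ser73 with 10 µM ATP; % is set by controls: 0 for no effect and ±100 for the full control effect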); settings: JNK3 lysate, c-Jun phosphorylation; series mostly up to 57.1 µM
How it was run: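 Activity was read by AlphaScreen after JNK3-containing HepG2 lysate (cytokine pre-activated) phosphorylated biotinylated GST-cJun with 10 uM ATP at room temperature. Phospho-Ser73 cJun antibody with Protein-A acceptor beads provided detection.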

[7] = Cell Viability - N2a (AID 540); settings: N2a mouse neuroblastoma cell viability; activity change, negative = cytotoxicity: at 92.2 µM (top of the series);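 note: plate controls were DMSO alone for no effect and tamoxifen control for full effect; nearly all actives have a fitted effect of over 45% in size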
How it was run: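 CellTiter-Glo ATP luminescence, read 20 min after reagent at room temperature, reported viability following 40 h compound treatment at 37 °C. N2a mouse neuroblastoma cells seeded 1500/well; Hill equation gave AC50.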

[8] = Cell Viability - NIH 3T3 (AID 541); settings: NIH 3T3 cell viability, qHTS; activity change, negative = cytotoxicity: at 92.2 µM (top of the series);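 note: plate controls were DMSO alone for no effect and tamoxifen positive control for full effect; nearly all actives have a fitted effect of over 25% in size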
How it was run: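 Intracellular ATP (CellTiter-Glo luminescence, 20 min at room temperature) measured after 40 hr compound exposure at 37 °C of 1000 NIH 3T3 mouse fibroblasts/well in complete medium; AC50 derived by Hill-equation modelling of qHTS concentration-response curves.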

[9] = Cell Viability - HUV-EC-C (AID 542); settings: HUV-EC-C endothelial cell viability, qHTS; series mostly up to 92.2 µM; note: % is set by controls: 0 for no effect and ±100 for the full control effect; nearly all actives have a fitted effect of over 35% in size
How it was run: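 CellTiter-Glo luminescence measured ATP loss in HUV-EC-C cells (1000/well) after 40 hr compound exposure at 37 °C, in complete culture medium. Concentration-response data were Hill-fitted to give AC50.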

[10] = Cell Viability - SH-SY5Y (AID 544); settings: SH-SY5Y neuroblastoma cell viability; viability change, negative = cytotoxic: at 92.2 µM (top of the series); note: nearly all actives have a fitted effect of over 55% in size
How it was run: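 Cytotoxicity measured via ATP-dependent luciferase luminescence (CellTiter-Glo) following 40 h, 37 °C exposure of 1500 SH-SY5Y cells per well. Concentration-response data were fitted with the standard Hill equation to give AC50.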

[11] = Cell Viability - Renal Proximal Tubule (AID 545); settings: renal proximal tubule cells viability, primary cells of rat origin; series mostly up to 91.7 µM; note: nearly all actives have a fitted effect of over 40% in size
How it was run: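 Luminescent ATP signal (CellTiter-Glo) served as the viability read-out after 40 hr compound exposure of freshly isolated rat proximal tubule cells at 37 °C. Concentration-dependent ATP loss was fitted with the Hill equation to give AC50.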

[12] = Cell Viability - Mesenchymal (AID 546); settings: mesenchymal cells viability, qHTS; series mostly up to 91.7 µM;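 note: cells exposed to compound for 40 hours before reading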
How it was run: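 Human renal mesenchymal cells (glomerulus-derived), 1000 cells/well, 5 hr 37 °C pre-incubation; compound 40 hr, 37 °C; CellTiter-Glo, 20 min RT; luminescence; AC50 via Hill equation.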

[13] = Cellular Toxicity (caspase-3) HepG2 (AID 654); settings: HepG2 caspase-3 activation, luminescence; series mostly up to 92.2 µM;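 note: cells exposed to compound for 16 hours before reading; 0% = DMSO alone and 100% = caspase signal from 100 µM tamoxifen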
How it was run: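 Caspase 3/7 activation is measured as a luminescence increase (aminoluciferin substrate) after 16 h compound exposure of human hepatocarcinoma HepG2 cells. AC50 values are Hill fits, scaled between DMSO baseline and 100 uM tamoxifen stimulation.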

[14] = Cellular Toxicity (caspase-3) Jurkat (AID 655); settings: Jurkat caspase-3 activation, luminescence; caspase-3 activation: at 92.2 µM (top of the series), DMSO = 0%, tamoxifen = 100%;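 note: cells exposed to compound for 16 h at 37 °C before reading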
How it was run: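 5000 Jurkat cells/well; compound 16 hr, 37 °C; Caspase-Glo 3/7 added, 20 min RT; luminescence read. Norm: DMSO = 0%, tamoxifen 100 uM = 100%. AC50, Hill model.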

[15] = Cellular Toxicity (caspase-3) HUV-EC-C (AID 656); settings: HUV-EC-C cells, caspase-3 activation (apoptosis), vehicle = 0, 100 µM tamoxifen = 100%; series mostly up to 92.2 µM
How it was run: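 qHTS; HUV-EC-C, 1000 cells/well; 5 hr settle, 16 hr cmpd, 37°C; Caspase-Glo 3/7, 20 min RT; luminescence. Norm: DMSO = 0%, tamoxifen 100 uM = 100%. Hill-fit AC50.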

[16] = Cellular Toxicity (caspase-3) SHSY5Y (AID 657); settings: SH-SY5Y caspase-3 activation, DMSO zero, 10 µM staurosporine = 100%; series mostly up to 91.7 µM;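 note: cells exposed to compound for 16 hours at 37 °C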
How it was run: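 qHTS, SH-SY5Y, 1500 cells/well, 5 h pre-incubation 37 °C; compound 16 h 37 °C; Caspase-Glo 3/7 1 h RT; luminescence. Norm.: DMSO = 0, 10 uM staurosporine = 100%. Hill fit → AC50.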

[17] = Cellular Toxicity (caspase-3) BJ (AID 658); settings: BJ fibroblasts, luminescence, normalized: DMSO 0%, staurosporine 100%; series mostly up to 91.7 µM;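 note: cells exposed to compound for 16 hours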
How it was run: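 qHTS, BJ fibroblasts, 1000 cells/well; 5 hr preincubation, 16 hr compound, 37 °C; Caspase-Glo 3/7 reagent, 1 hr RT; luminescence. DMSO = 0%, 10 uM staurosporine = 100%. Hill-equation AC50.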

[18] = Cellular Toxicity (caspase-3) MRC-5 (AID 659); settings: MRC-5 cells, luminescence, normalized: DMSO 0%, 10 µM staurosporine 100%; series mostly up to 91.7 µM
How it was run: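 MRC-5 fibroblasts, 1500/well; 16 h cpd, 37 °C; Caspase-Glo 3/7, 1 h RT; lumi read. Norm: DMSO = 0%, 10 uM staurosporine = 100%. Hill-fit AC50 from qHTS conc-response.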

[19] = Cell Viability - H-4-II-E (AID 543); settings: H-4-II-E rat hepatoma viability; series mostly up to 92.2 µM; note: % is set by controls: 0 for no effect and ±100 for the full control effect; nearly all actives have a fitted effect of over 35% in size
How it was run: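 CellTiter-Glo luminescence (intracellular ATP) measured after 40 h compound exposure at 37 °C in H-4-II-E rat hepatoma cells seeded at 1500/well. Values are AC50s fitted with the standard Hill equation.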

CCCCC(CC)COCC1CO1 (stereo not drawn)
inactive: Potency [1] > 92 µM | Potency [2] > 92 µM | Potency [3] > 92 µM | Potency [4] > 92 µM | Potency [5] > 92 µM | outcome [6] | activity change, negative = cytotoxicity [7] -13.9% | Potency [8] | Potency [9] | Potency [10] | Potency [11] | Potency [12] | Potency [13] | caspase-3 activation [14] -3.18% | outcome [15] | outcome [16] | outcome [17] | outcome [18]

C[C@@H]1CC2(OC[C@]3(C)O[C@H]23)O[C@H]2C[C@@]3(C)[C@@H]4CC[C@H]5C(C)(C)C(O[C@@H]6OC[C@@H](O)[C@H](O)[C@H]6O)CC[C@@]56C[C@@]46CC[C@]3(C)[C@@H]12 (stereo partly drawn)
inactive: Potency [1] > 92 µM | Potency [2] > 92 µM | Potency [3] > 92 µM | Potency [4] > 92 µM | Potency [5] > 92 µM | outcome [6] | activity change, negative = cytotoxicity [7] 11% | Potency [8] | Potency [9] | Potency [19] | Potency [10] | Potency [11] | Potency [13] | caspase-3 activation [14] 2.9% | outcome [15] | outcome [16] | outcome [18]

COC(=O)CCCC(=O)OC
inactive: Potency [1] > 92 µM | Potency [2] > 92 µM | Potency [3] > 92 µM | Potency [4] > 92 µM | Potency [5] > 92 µM | outcome [6] | activity change, negative = cytotoxicity [7] 3.33% | Potency [9] | Potency [19] | Potency [10] | Potency [11] | Potency [12] | Potency [13] | caspase-3 activation [14] 0.321% | outcome [15] | outcome [16] | outcome [17]

CNc1ccccc1
inactive: Potency [1] > 92 µM | Potency [2] > 92 µM | Potency [3] > 92 µM | Potency [4] > 92 µM | Potency [5] > 92 µM | outcome [6] | activity change, negative = cytotoxicity [7] -12.9% | Potency [8] | Potency [9] | Potency [19] | Potency [10] | Potency [11] | Potency [12] | Potency [13] | caspase-3 activation [14] 1.08% | outcome [15] | outcome [16] | outcome [17] | outcome [18]

CCCCC(CC)C(=O)O (stereo not drawn)
inactive: Potency [1] > 92 µM | Potency [2] > 92 µM | Potency [3] > 92 µM | Potency [4] > 92 µM | outcome [6] | activity change, negative = cytotoxicity [7] 4.15% | Potency [8] | Potency [9] | Potency [10] | Potency [11] | Potency [12] | Potency [13] | caspase-3 activation [14] 1.13% | outcome [15] | outcome [17] | outcome [18]

Cc1cccc(C(=O)O)c1
inactive: Potency [1] > 92 µM | Potency [2] > 92 µM | Potency [3] > 92 µM | Potency [4] > 92 µM | Potency [5] > 92 µM | activity change, negative = cytotoxicity [7] -7% | Potency [8] | Potency [9] | Potency [19] | Potency [10] | Potency [11] | Potency [12] | Potency [13] | caspase-3 activation [14] -6.77% | outcome [15] | outcome [16] | outcome [17] | outcome [18]

CSCCC=O
inactive: Potency [1] > 92 µM | Potency [2] > 92 µM | Potency [3] > 92 µM | Potency [4] > 92 µM | Potency [5] > 92 µM | outcome [6] | activity change, negative = cytotoxicity [7] -17.9% | Potency [8] | Potency [9] | Potency [19] | Potency [10] | Potency [11] | Potency [13] | caspase-3 activation [14] -1.33% | outcome [15] | outcome [16] | outcome [17] | outcome [18]

C[C@@H]1CC2(OC3C[C@@]4(C)C5=CC[C@H]6C(C)(C)C(O[C@@H]7OC[C@@H](O)[C@H](O)[C@H]7O)CC[C@@]67C[C@@]57CC[C@]4(C)C31)OC(O)C1(C)OC21 (stereo partly drawn)
inactive: Potency [1] > 92 µM | Potency [2] > 92 µM | Potency [3] > 92 µM | Potency [4] > 92 µM | Potency [5] > 92 µM | outcome [6] | activity change, negative = cytotoxicity [7] -8.85% | Potency [8] | Potency [9] | Potency [19] | Potency [10] | Potency [11] | Potency [12] | Potency [13] | caspase-3 activation [14] 2.56% | outcome [15] | outcome [16] | outcome [17]

CC(=O)Nc1ccc(C)cc1
inactive: Potency [1] > 92 µM | Potency [2] > 92 µM | Potency [3] > 92 µM | Potency [5] > 92 µM | outcome [6] | activity change, negative = cytotoxicity [7] -10.4% | Potency [8] | Potency [9] | Potency [10] | Potency [11] | Potency [12] | Potency [13] | caspase-3 activation [14] 1.97% | outcome [15] | outcome [16] | outcome [17] | outcome [18]
